Experimental data reported in PubChem BioAssay AID1159580 (chemical genetic matrix, 2015).
In all, about 5,500 compounds went through this assay and about 2,000 (36%) were called active. Inconclusive results (about 18%) are left out. The list shows a part of the results. Unmarked numbers belong to inactive results. Rule as the data show it: active = normalized growth mostly below about 0.91 (no sharp cut-off); inconclusive = no clear call, values can overlap the other calls; inactive = mostly above about 0.92.

Experiment: chemical genetic growth profiling, strain panel (AID 1159580);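 also: tested at 20 µM; growth read once vehicle control cultures reached saturation at 30 °C; 1 = growth at the plate median or of vehicle wells; lower values mean less growth of the strain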
Conditions: growth OD
[1] = S. cerevisiae deletion strains, locus YAL013W, strain DEP1, active compounds read low
[2] = S. cerevisiae deletion strains, locus YBR229C, strain ROT2, active compounds read low
[3] = S. cerevisiae deletion strains, locus YCL061C, strain MRC1, active compounds read low
[4] = S. cerevisiae deletion strains, locus YDL101C, strain DUN1, active compounds read low
[5] = S. cerevisiae deletion strains, locus YDR150W, strain NUM1, active compounds read low
[6] = S. cerevisiae deletion strains, locus YEL061C, strain CIN8, active compounds read low
[7] = S. cerevisiae deletion strains, locus YGR078C, strain PAC10, active compounds read low
[8] = S. cerevisiae deletion strains, locus YHR030C, strain SLT2, active compounds read low
[9] = S. cerevisiae deletion strains, locus YHR087W, strain rtc3, active compounds read low
[10] = S. cerevisiae deletion strains, locus YJR043C, strain POL32, active compounds read low
[11] = S. cerevisiae deletion strains, locus YJR075W, strain HOC1, active compounds read low
[12] = S. cerevisiae deletion strains, locus YLR039C, strain RIC1, active compounds read low
[13] = S. cerevisiae deletion strains, locus YLR058C, strain SHM2 (second series), active compounds read low
[14] = S. cerevisiae deletion strains, locus YLR085C, strain ARP6, active compounds read low
[15] = S. cerevisiae deletion strains, locus YLR262C, strain YPT6, active compounds read low
[16] = S. cerevisiae deletion strains, locus YML094W, strain GIM5, active compounds read low
[17] = S. cerevisiae deletion strains, locus YMR219W, strain ESC1, active compounds read low
[18] = S. cerevisiae deletion strains, locus YMR263W, strain SAP30, active compounds read low
[19] = S. cerevisiae deletion strains, locus YMR307W, strain GAS1, active compounds read low
[20] = S. cerevisiae deletion strains, locus YNL153C, strain GIM3, active compounds read low
[21] = S. cerevisiae deletion strains, locus YNL298W, strain CLA4 (second series), active compounds read low
[22] = S. cerevisiae deletion strains, locus YNL322C, strain KRE1, active compounds read low
[23] = S. cerevisiae deletion strains, locus YNR030W, strain Alg12, active compounds read low
[24] = S. cerevisiae deletion strains, locus YPL055C, strain LGE1, active compounds read low
[25] = S. cerevisiae deletion strains, locus YPL241C, strain CIN2, active compounds read low
[26] = S. cerevisiae deletion strains, locus YPR135W, strain CTF4, active compounds read low
[27] = S. cerevisiae strains, strain wild type, active compounds read low
[28] = S. cerevisiae deletion strains, locus YHR079C, strain IRE1, active compounds read low
[29] = S. cerevisiae deletion strains, locus YJL095W, strain BCK1, active compounds read low
[30] = S. cerevisiae deletion strains, locus YJR066W, strain TOR1, active compounds read low
[31] = S. cerevisiae deletion strains, locus YLR113W, strain HOG1, active compounds read low
[32] = S. cerevisiae deletion strains, locus YNL183C, strain NPR1, active compounds read low
[33] = S. cerevisiae deletion strains, locus YOR231W, strain MKK1, active compounds read low
[34] = S. cerevisiae deletion strains, locus YPL256C, strain CLN2, active compounds read low

## Cc1cc(=O)n2[nH]cc(C#N)c2n1
[1]
  normalized growth: 1
[2]
  normalized growth: 1
[3]
  normalized growth: 1.02
[4]
  normalized growth: 1.01
[5]
  normalized growth: 1.04
[6]
  normalized growth: 0.999
[7]
  normalized growth: 1.01
[8]
  normalized growth: 1.09
[9]
  normalized growth: 1.01
[10]
  normalized growth: 1.02
[11]
  normalized growth: 0.995
S. cerevisiae deletion strains, locus YKL190W, strain CNB1, active compounds read low
  normalized growth: 0.981
[12]
  normalized growth: 1.01
[13]
  normalized growth: 1
[14]
  normalized growth: 1
[15]
  normalized growth: 1.04
[16]
  normalized growth: 0.995
[17]
  normalized growth: 0.994
[18]
  normalized growth: 1.04
[19]
  normalized growth: 0.968
[20]
  normalized growth: 1.02
[21]
  normalized growth: 1.01
[22]
  normalized growth: 1
[23]
  normalized growth: 1.01
[24]
  normalized growth: 1.06
[25]
  normalized growth: 0.99
[26]
  normalized growth: 1.09
[27]
  normalized growth: 0.993

## CSC(=CC(=O)c1ccc(Cl)cc1)SC
[1]
  normalized growth: 0.884 (active)
[2]
  normalized growth: 0.867 (active)
[3]
  normalized growth: 0.848 (active)
[4]
  normalized growth: 0.836 (active)
S. cerevisiae deletion strains, locus YDL134C, strain PPH21, active compounds read low
  normalized growth: 0.747 (active)
[5]
  normalized growth: 0.888
[6]
  normalized growth: 0.74 (active)
[7]
  normalized growth: 0.872 (active)
S. cerevisiae deletion strains, locus YGR229C, strain SMI1, active compounds read low
  normalized growth: 0.884 (active)
[8]
  normalized growth: 0.218 (active)
[9]
  normalized growth: 0.829 (active)
S. cerevisiae deletion strains, locus YJL187C, strain SWE1, active compounds read low
  normalized growth: 0.869 (active)
[10]
  normalized growth: 0.874 (active)
[11]
  normalized growth: 0.828 (active)
[12]
  normalized growth: 0.421 (active)
[13]
  normalized growth: 0.836 (active)
[14]
  normalized growth: 0.394 (active)
[15]
  normalized growth: 0.431 (active)
[16]
  normalized growth: 0.79 (active)
[17]
  normalized growth: 0.889 (active)
[18]
  normalized growth: 0.874 (active)
[19]
  normalized growth: 0.286 (active)
S. cerevisiae deletion strains, locus YNL128W, strain TEP1, active compounds read low
  normalized growth: 0.888 (active)
[20]
  normalized growth: 0.879 (active)
[21]
  normalized growth: 0.645 (active)
[22]
  normalized growth: 0.895 (active)
[23]
  normalized growth: 0.765 (active)
[24]
  normalized growth: 0.771 (active)
[25]
  normalized growth: 0.685 (active)
[26]
  normalized growth: 0.352 (active)
[27]
  normalized growth: 0.811 (active)

## COC1=C(O)C(=O)c2c(cc3oc(C(C)=O)c(O)c3c2O)C1=O
[8]
  normalized growth: 0.986
[28]
  normalized growth: 1.01
[29]
  normalized growth: 1.03
[30]
  normalized growth: 0.957
[31]
  normalized growth: 1.04
[32]
  normalized growth: 0.973
[33]
  normalized growth: 0.999
[34]
  normalized growth: 0.973

## Cc1csc(NC(=O)Nc2ccc(C(F)(F)F)cc2)c1Cl
S. cerevisiae deletion strains, locus YAR019C, strain CDC15, active compounds read low
  normalized growth: 0.958
S. cerevisiae deletion strains, locus YBL105C, strain PKC1, active compounds read low
  normalized growth: 0.96
S. cerevisiae deletion strains, locus YBR135W, strain CKS1, active compounds read low
  normalized growth: 0.948
S. cerevisiae deletion strains, locus YBR136W, strain MEC1, active compounds read low
  normalized growth: 0.957
S. cerevisiae deletion strains, locus YBR160W, strain CDC28, active compounds read low
  normalized growth: 0.943
S. cerevisiae deletion strains, locus YDL017W, strain CDC7, active compounds read low
  normalized growth: 0.954
S. cerevisiae deletion strains, locus YDL028C, strain MPS1, active compounds read low
  normalized growth: 0.962
[4]
  normalized growth: 0.988
S. cerevisiae deletion strains, locus YDL108W, strain KIN28, active compounds read low
  normalized growth: 0.948
S. cerevisiae deletion strains, locus YDL132W, strain cdc53, active compounds read low
  normalized growth: 0.969
S. cerevisiae deletion strains, locus YDL214C, strain PRR2, active compounds read low
  normalized growth: 0.836
S. cerevisiae deletion strains, locus YDR052C, strain DBF4, active compounds read low
  normalized growth: 0.961
S. cerevisiae deletion strains, locus YDR054C, strain cdc34, active compounds read low
  normalized growth: 0.949
S. cerevisiae deletion strains, locus YDR226W, strain ADK1, active compounds read low
  normalized growth: 0.96
S. cerevisiae deletion strains, locus YDR477W, strain SNF1, active compounds read low
  normalized growth: 0.905
S. cerevisiae deletion strains, locus YER123W, strain YCK3, active compounds read low
  normalized growth: 0.802
S. cerevisiae deletion strains, locus YER133W, strain GLC7, active compounds read low
  normalized growth: 0.897
S. cerevisiae deletion strains, locus YFL009W, strain cdc4, active compounds read low
  normalized growth: 0.951
S. cerevisiae deletion strains, locus YFL029C, strain CAK1, active compounds read low
  normalized growth: 0.946
S. cerevisiae deletion strains, locus YFR003C, strain YPI1, active compounds read low
  normalized growth: 0.957
S. cerevisiae deletion strains, locus YFR019W, strain FAB1, active compounds read low
  normalized growth: 0.884
S. cerevisiae deletion strains, locus YFR028C, strain CDC14, active compounds read low
  normalized growth: 0.945
S. cerevisiae deletion strains, locus YGR040W, strain KSS1, active compounds read low
  normalized growth: 0.892
S. cerevisiae deletion strains, locus YGR052W, strain FMP48, active compounds read low
  normalized growth: 0.884
S. cerevisiae deletion strains, locus YGR092W, strain DBF2, active compounds read low
  normalized growth: 0.861
[8]
  normalized growth: 0.858
[28]
  normalized growth: 0.815
S. cerevisiae deletion strains, locus YHR082C, strain KSP1, active compounds read low
  normalized growth: 0.873
S. cerevisiae deletion strains, locus YHR205W, strain SCH9, active compounds read low
  normalized growth: 0.78
S. cerevisiae deletion strains, locus YIL147C, strain SLN1, active compounds read low
  normalized growth: 0.958
[29]
  normalized growth: 0.832
S. cerevisiae deletion strains, locus YJL128C, strain PBS2, active compounds read low
  normalized growth: 0.891
S. cerevisiae deletion strains, locus YJL157C, strain FAR1, active compounds read low
  normalized growth: 0.849
S. cerevisiae deletion strains, locus YJR016C, strain ILV3, active compounds read low
  normalized growth: 0.95
S. cerevisiae deletion strains, locus YJR066W, strain TOR1 (second series), active compounds read low
  normalized growth: 0.854
[30]
  normalized growth: 0.92
S. cerevisiae deletion strains, locus YKL048C, strain ELM1, active compounds read low
  normalized growth: 0.892
S. cerevisiae deletion strains, locus YKL067W, strain YNK1, active compounds read low
  normalized growth: 0.831
S. cerevisiae deletion strains, locus YKL101W, strain HSL1, active compounds read low
  normalized growth: 0.831
S. cerevisiae deletion strains, locus YKL193C, strain SDS22, active compounds read low
  normalized growth: 0.951
S. cerevisiae deletion strains, locus YKL203C, strain TOR2, active compounds read low
  normalized growth: 0.957
[31]
  normalized growth: 0.675 (active)
S. cerevisiae deletion strains, locus YLR133W, strain CKI1, active compounds read low
  normalized growth: 0.823
S. cerevisiae deletion strains, locus YLR403W, strain SFP1, active compounds read low
  normalized growth: 0.871
S. cerevisiae deletion strains, locus YML070W, strain DAK1, active compounds read low
  normalized growth: 0.802
S. cerevisiae deletion strains, locus YMR001C, strain CDC5, active compounds read low
  normalized growth: 0.954
S. cerevisiae deletion strains, locus YMR205C, strain PFK2 (second series), active compounds read low
  normalized growth: 0.833
S. cerevisiae deletion strains, locus YMR277W, strain FCP1, active compounds read low
  normalized growth: 0.966
S. cerevisiae deletion strains, locus YNL006W, strain LST8, active compounds read low
  normalized growth: 0.968
S. cerevisiae deletion strains, locus YNL020C, strain ARK1, active compounds read low
  normalized growth: 0.823
S. cerevisiae deletion strains, locus YNL161W, strain CBK1, active compounds read low
  normalized growth: 0.957
[32]
  normalized growth: 0.829
S. cerevisiae deletion strains, locus YNL207W, strain RIO2, active compounds read low
  normalized growth: 0.945
S. cerevisiae deletion strains, locus YNL222W, strain SSU72, active compounds read low
  normalized growth: 0.95
S. cerevisiae deletion strains, locus YNL307C, strain MCK1 (second series), active compounds read low
  normalized growth: 0.84
S. cerevisiae deletion strains, locus YOL078W, strain AVO1, active compounds read low
  normalized growth: 0.946
S. cerevisiae deletion strains, locus YOL136C, strain PFK27, active compounds read low
  normalized growth: 0.801
S. cerevisiae deletion strains, locus YOR061W, strain CKA2, active compounds read low
  normalized growth: 0.842
S. cerevisiae deletion strains, locus YOR119C, strain RIO1, active compounds read low
  normalized growth: 0.942
[33]
  normalized growth: 0.762
S. cerevisiae deletion strains, locus YOR329C, strain SCD5, active compounds read low
  normalized growth: 0.962
S. cerevisiae deletion strains, locus YPL031C, strain PHO85, active compounds read low
  normalized growth: 0.892
S. cerevisiae deletion strains, locus YPL153C, strain RAD53, active compounds read low
  normalized growth: 0.88
S. cerevisiae deletion strains, locus YPL204W, strain HRR25, active compounds read low
  normalized growth: 0.868
S. cerevisiae deletion strains, locus YPL209C, strain IPL1, active compounds read low
  normalized growth: 0.946
[34]
  normalized growth: 0.724 (active)
S. cerevisiae deletion strains, locus YPR025C, strain CCL1, active compounds read low
  normalized growth: 0.966
S. cerevisiae deletion strains, locus YPR106W, strain ISR1, active compounds read low
  normalized growth: 0.932
S. cerevisiae deletion strains, locus YPR111W, strain DBF20, active compounds read low
  normalized growth: 0.927
S. cerevisiae deletion strains, strain NNK1, active compounds read low
  normalized growth: 0.93
S. cerevisiae deletion strains, strain TSCII, active compounds read low
  normalized growth: 0.945
